Data from PubChem BioAssay.
A number with no mark means an inactive call. The source made the active and inactive calls.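 How the source made its calls: active means thallium flux through the channel raised or lowered by more than 3 SD from vehicle-only wells, actives on both sides; inactive means the rest.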

Legend:
Assay in all cases: BK channel mutant inhibitors and activators – cell-based, U2OS BacMam, thallium flux, beta subunits, selectivity assay, profiling panel (AID 1259406);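 further: initial slope of Thallos dye fluorescence rise after thallium is added; log ratio against the mean of 0.3% DMSO vehicle wells on the same plate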
F380Y = conditions: U2OS BacMam BK variants, at 30 µM
F380Y/beta1 = conditions: U2OS BacMam BK variants, at 30 µM
F380Y/beta2Delta = conditions: U2OS BacMam BK variants, at 30 µM
F380Y/beta4 = conditions: U2OS BacMam BK variants, at 30 µM
[1] = target: Calcium-activated potassium channel subunit alpha-1 (Homo sapiens) + Leucine-rich repeat-containing protein 26 (Homo sapiens) (UniProt Q12791+Q2I0M4); conditions: U2OS BacMam BK variants, F380Y/Slo1WT/gamma1, at 30 µM
Sequence of Calcium-activated potassium channel subunit alpha-1 (Homo sapiens) + Leucine-rich repeat-containing protein 26 (Homo sapiens) (Q2I0M4 whole entry, looked up, one chain of several): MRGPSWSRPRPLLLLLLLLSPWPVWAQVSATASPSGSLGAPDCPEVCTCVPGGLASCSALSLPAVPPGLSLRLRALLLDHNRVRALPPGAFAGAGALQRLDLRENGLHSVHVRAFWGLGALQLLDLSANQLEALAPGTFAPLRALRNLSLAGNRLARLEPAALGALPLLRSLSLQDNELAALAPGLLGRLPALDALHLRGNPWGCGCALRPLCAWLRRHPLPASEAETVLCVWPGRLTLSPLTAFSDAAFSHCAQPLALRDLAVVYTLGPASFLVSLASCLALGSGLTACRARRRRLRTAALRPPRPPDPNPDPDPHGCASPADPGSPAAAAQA

R275C = conditions: U2OS BacMam BK variants, at 30 µM
R275C/beta1 = conditions: U2OS BacMam BK variants, at 30 µM
R275C/beta2Delta = conditions: U2OS BacMam BK variants, at 30 µM
R275C/beta4 = conditions: U2OS BacMam BK variants, at 30 µM
R275C/Slo1WT/beta2 = conditions: U2OS BacMam BK variants, at 30 µM

SMILES | log fold change Tl+ flux (F380Y) | log fold change Tl+ flux (F380Y/beta1) | log fold change Tl+ flux (F380Y/beta2Delta) | log fold change Tl+ flux (F380Y/beta4) | log fold change Tl+ flux [1] | log fold change Tl+ flux (R275C) | log fold change Tl+ flux (R275C/beta1) | log fold change Tl+ flux (R275C/beta2Delta) | log fold change Tl+ flux (R275C/beta4) | log fold change Tl+ flux (R275C/Slo1WT/beta2)
O=C(CSCc1csc2ccccc12)NCc1ccc2c(c1)OCO2 | -0.00508 | -0.0221 | -0.0281 | -0.0396 | -0.13 (active) | -0.0377 | -0.0155 | -0.0321 | -0.0151 | -0.0571
COc1cccc(CC(=O)NC2CCN(c3nccc(C(F)(F)F)n3)CC2)c1 | -0.0079 | -0.0102 | 0.00797 | -0.0197 | -0.0334 | -0.0558 | -0.0259 | -0.00912 | 0.0415 | 0.0233
Oc1c(Cl)c(Cl)c(Cl)c2ccccc12 | 0.503 (active) | 0.627 (active) | 0.473 (active) | 0.484 (active) | 0.395 (active) | 0.519 (active) | 0.527 (active) | 0.304 (active) | 0.702 (active) | 0.141 (active)
CCOC(=O)c1ccc(-n2sccc2=O)cc1 | -0.0987 | 0.078 | -0.0422 | -0.0664 | 0.0683 | 0.0277 | 0.179 (active) | 0.113 (active) | 0.141 (active) | 0.0482
O=C(O)CC1(CC(=O)Nc2cccc3nsnc23)CCCCC1 | 0.0408 | 0.0186 | 0.0387 | 0.0555 | 0.00374 | 0.055 | 0.00874 | 0.00584 | 0.0536 | 0.0319
COCc1cc(=O)[nH]c(SCC(=O)c2ccc(-c3ccccc3)cc2)n1 | 0.0542 | 0.0105 | 0.0138 | -0.000638 | 0.0335 | 0.0131 | -0.0427 | 0.032 | 0.0252 | -0.000518
Clc1cc(Cl)c(NN=Cc2cc(C#Cc3ccccc3)cs2)c(Cl)c1 | -0.0491 | 0.00923 | -0.0555 | 0.0192 | -0.0342 | -0.012 | 0.00694 | -0.0137 | 0.0367 | 0.0344
NC(=O)CN1C(=O)C(=Cc2ccco2)N=C1c1ccccc1 | -0.0123 | -0.0266 | -0.0599 | -0.0551 | -0.015 | -0.000262 | 0.031 | -0.0538 | 0.0139 | -0.0206
Oc1ccccc1C=NCCN=Cc1ccccc1O | -0.0379 | -0.0045 | 0.0233 | 0.122 (active) | 0.00734 | 0.0166 | -0.00586 | 0.0216 | 0.00607 | 0.0616
Cc1cc(-c2nn(C)c(=O)c3ccccc23)cc(C)c1O | 0.00104 | 0.0146 | 0.00813 | -0.0513 | -0.0365 | 0.0132 | 0.0233 | -0.0115 | 0.0138 | -0.0205
CSC(=S)NNC(=O)c1ccc(C(F)(F)F)cc1 | 0.0858 | 0.233 (active) | 0.0998 | 0.29 (active) | 0.1 | 0.134 (active) | 0.158 (active) | 0.0788 | 0.305 (active) | 0.232 (active)
Cc1nc(-c2n[nH]c(=S)n2C)cs1 | -0.0125 | -0.0212 | 0.0116 | -0.0241 | 0.0365 | 0.0188 | 0.00398 | 0.0232 | -0.0295 | -0.00583
CC(C)n1c(SCC(=O)c2ccccc2)nc2cc(Cl)ccc21 | -0.0377 | -0.0145 | -0.0247 | -0.709 (active) | -1.05 (active) | -0.667 (active) | -0.35 (active) | -0.0838 (active) | -0.0424 | -0.173 (active)
O=C(c1ccccc1)c1ccc2c(c1)Cc1ccccc1-2 | 0.00926 | -0.00651 | 0.0385 | -0.103 (active) | -0.0649 | -0.0862 (active) | -0.0486 | -0.00396 | 0.00762 | -0.0152
NC(Cc1ccc(OCc2ncc(C(F)(F)F)cc2Cl)cc1)=NOC(=O)c1ccccc1 | 0.0193 | -0.00621 | 0.00968 | -0.0023 | -0.00749 | 0.0533 | 0.0113 | 0.000291 | 0.00465 | 0.0382
NC(=NOC(=O)Nc1cccc(Cl)c1)c1ccno1 | -0.00531 | 0.0032 | 0.0232 | 0.000547 | 0.0155 | -0.025 | -0.0193 | 0.00772 | 0.0126 | 0.0133
O=C(O)c1ccccc1C(=O)NCc1ccccc1OC(F)(F)F | -0.05 | -0.0181 | -0.0248 | 0.0063 | -0.076 | -0.0155 | -0.0505 | -0.0385 | -0.0255 | 0.0015
Cc1cc(S(=O)(=O)c2ccc(Cl)cc2)sc1C(=O)NCC(O)c1ccccc1 (stereo not given) | 0.0511 | 0.0134 | 0.000794 | 0.0168 | -0.0326 | -0.0286 | 0.095 | 0.0132 | 0.0561 | -0.00987
CCOC(=O)c1c[nH]n2c(=O)c3c(nc12)CCC3 | 0.0447 | 0.0491 | 0.00798 | -0.00836 | -0.00512 | -0.0014 | 0.00358 | 0.00309 | 0.0387 | -0.0235
N#Cc1cc(-c2ccccc2)oc1NC(=O)c1cccs1 | -0.0586 | 0.0261 | 0.0131 | 0.0109 | 0.0363 | 0.00241 | -0.0262 | 0.0138 | -0.00555 | 0.0278
O=C(NNC(=O)c1ccc2nonc2c1)c1cccc(C(F)(F)F)c1 | 0.0115 | 0.037 | 0.0509 | 0.00874 | -0.0024 | 0.0381 | 0.0483 | 0.036 | 0.0129 | -0.0326
CN1c2ccsc2C(=O)C(=NNc2cccc(C(F)(F)F)c2)S1(=O)=O | -0.0122 | 0.00552 | 0.00348 | 0.0228 | -0.0208 | -0.00855 | 0.0113 | 0.00493 | -0.00494 | -0.0248
O=c1[nH]c2ccc(Cl)cc2c2oc(-c3ccccc3)nc12 | -0.0228 | 0.00567 | -0.059 | -0.0224 | -0.0128 | 0.01 | 0.031 | 0.0322 | 0.0357 | -0.0021
O=C(Nc1ccc(Cl)cc1)c1cnccc1C(F)(F)F | 0.0622 | 0.0187 | 0.066 | 0.0347 | -0.0423 | 0.0193 | 0.0288 | -0.00135 | 0.0311 | -0.0457
O=S(=O)(Cc1nc(C=Cc2cc(C(F)(F)F)cc(C(F)(F)F)c2)no1)c1ccc(Cl)cc1 | -0.0307 | 0.0685 | 0.000486 | -0.0134 | 0.00425 | 0.0144 | 0.0543 | 0.0281 | -0.0177 | 0.00318
CC(C)c1ccc(NC(=S)NC2CC3CC2C2C=CCC32)cc1 (stereo not given) | 0.00954 | -0.00688 | -0.0661 | -0.422 (active) | -0.206 (active) | -0.205 (active) | -0.152 (active) | -0.109 (active) | -0.11 (active) | -0.0657
